Tb PYK inh: T. brucei pyruvate kinase inhibition | TbPYK enzyme, Kinase-Glo Plus ATP luminescence, 45 min | actives 0.12% (n = 410,000) | Potency, µM (highest dose often 76.8 µM), inactives show at the highest dose activity, negative = inhibition, hits mostly inhibitors | AID 624173; note: potency is the fitted concentration of half-maximal effect; % is set by controls: 0 for no effect and ±100 for the full control effect; nearly all actives have a fitted effect of over 50% in size
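Luminescence from Kinase-Glo Plus, added after a 45-minute room-temperature reaction, served as the end-point read-out. The enzyme and substrate were preincubated with compound before ADP (130 uM final) initiated turnover. Concentration-effect curves came from normalized qHTS data.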
Shiga toxin inh: Shiga toxin inhibition. actives 9.2% (n = 290,000). inhibition, % at 38.7 µM. Vero cells, Shiga toxin protein synthesis inhibition reporter. AID 2315; in the data active = inhibition mostly above about 28%, no sharp cut-off; inactive = mostly below about 43%; note: 0% is about no effect
LmPK inh: blocks Leishmania mexicana pyruvate kinase activity | purified LmPK, Kinase-Glo ATP luminescence, 1 h | Potency, µM (series often up to 57.5 µM), for the others: at the top dose activity change, negative = inhibition, most hits filed as inhibitors | actives 0.37% (n = 290,000); note: potency is the fitted concentration of half-maximal effect; % is set by controls: 0 for no effect and ±100 for the full control effect
Target sequence (Q27686 whole entry, looked up): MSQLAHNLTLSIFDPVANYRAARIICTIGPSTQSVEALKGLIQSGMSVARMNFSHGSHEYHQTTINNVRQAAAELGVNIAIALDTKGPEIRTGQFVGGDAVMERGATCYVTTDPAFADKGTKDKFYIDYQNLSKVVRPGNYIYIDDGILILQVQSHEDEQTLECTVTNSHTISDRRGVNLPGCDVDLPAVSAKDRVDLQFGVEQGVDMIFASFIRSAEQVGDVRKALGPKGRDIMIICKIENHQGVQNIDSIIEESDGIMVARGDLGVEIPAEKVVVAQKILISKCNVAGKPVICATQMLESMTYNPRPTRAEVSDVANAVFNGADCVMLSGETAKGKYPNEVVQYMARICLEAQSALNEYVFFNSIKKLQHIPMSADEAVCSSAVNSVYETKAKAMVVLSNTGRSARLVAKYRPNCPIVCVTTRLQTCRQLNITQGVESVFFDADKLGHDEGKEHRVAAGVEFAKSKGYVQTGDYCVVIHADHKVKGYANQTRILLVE
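qHTS format; LmPK 0.1 nM; substrates PEP 0.5 mM and ADP 0.1 mM. One-hour room-temperature incubation, then coupled luciferase luminescence; 0.5 nM enzyme wells mark activation.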
Sm TGR block: S. mansoni TGR enzyme inhibition. Potency, µM (series often up to 114 µM), for inactives: at the top dose activity change, negative = inhibition, hits mostly inhibitors. actives 3% (n = 360,000). purified TGR, DTNB reduction, TNB absorbance 405 nm. Q962Y6; note: potency is the fitted concentration of half-maximal effect; % is set by controls: 0 for no effect and ±100 for the full control effect; nearly all actives have a fitted effect of over 60% in size
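TGR 20 nM + NADPH 100 uM (dispensed conc.), cpd preinc 15 min RT; start with NADPH (500 uM addition) then DTNB (15 mM addition). Kinetic TNB absorbance, 405 nm filter. Four-parameter Hill fit across titration.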
Giardia FBPA inh-1: inhibitors of Giardia lamblia fructose-1,6-bisphosphate aldolase; actives 0.71% (n = 290,000); Potency, µM (doses to about 59.6 µM), without a hit: at the highest dose activity, negative = inhibition, most hits filed as inhibitors; purified Giardia FBPA; note: potency is the fitted concentration of half-maximal effect; % is set by controls: 0 for no effect and ±100 for the full control effect; nearly all actives have a fitted effect of over 55% in size
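Giardia FBPA (40 nM reagent) was preincubated 10 min at RT with compound (up to 57.5 uM final), then substrate plus GAPDH/TPI/NAD/arsenate coupling system with diaphorase/resazurin was added; resorufin fluorescence (525/598 nm) was read after 20 min.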
CHX counter: counter-screen hit for Shiga toxin inhibitors, cycloheximide; cell reporter, cycloheximide protein synthesis inhibition counterscreen; max response, %; actives 12% (n = 300,000); AID 2314; in the data active = max response mostly above about 13%, no sharp cut-off; inactive = mostly below about 14%; note: read at 38.3 µM for the half of the compounds with a filed dose; 0% is about no effect
Giardia growth: Giardia lamblia growth inhibition | shares compounds with Giardia FBPA inh-1 | Giardia lamblia trophozoite growth inhibition | Potency, µM (series often up to 57.5 µM), inactives show at the highest dose activity change, negative = inhibition, hits mostly inhibitors | actives 5% (n = 1,500);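 note: potency is the fitted concentration of half-maximal effect; trophozoites exposed to compound for 48 h at 37 °C; % is set by controls: 0 for no effect and ±100 for the full control effect; nearly all actives have a fitted effect of over 70% in size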
Mammalian tox: counter-screen for Giardia aldolase inhibitors: mammalian cell toxicity; mammalian cell viability counter-screen, qHTS; Potency, µM (series often up to 57.5 µM), inactives show at the top dose viability change, negative = toxicity, usual class: inhibitors; shares compounds with Giardia FBPA inh-1; actives 4% (n = 1,500);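 note: Chinese hamster ovary cells used as mammalian cytotoxicity surrogate; viability measured as cellular ATP by luminescence; potency is the fitted concentration of half-maximal effect; compound exposure lasted 48 h before reading; % is set by controls: 0 for no effect and ±100 for the full control effect; nearly all actives have a fitted effect of over 60% in size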
Giardia FBPA inh-2: confirmation of Giardia fructose-bisphosphate aldolase inhibitors; Potency, µM (doses to about 57.5 µM), without a hit: at the highest dose activity change, negative = inhibition, most hits filed as inhibitors; AID 2787; actives 5% (n = 1,500); purified Giardia aldolase enzyme activity, qHTS; shares compounds with Giardia FBPA inh-1; note: potency is the fitted concentration of half-maximal effect; % is set by controls: 0 for no effect and ±100 for the full control effect; nearly all actives have a fitted effect of over 45% in size
Rabbit FBPA inh: rabbit FBP aldolase inhibition by Giardia aldolase hits | shares compounds with Giardia FBPA inh-1 | Rabbit muscle FBPA enzyme inhibition, selectivity counter-screen | actives 4% (n = 1,500) | Potency, µM (highest dose often 57.5 µM), for the others: at the highest dose activity, negative = inhibition, usual class: inhibitors; note: potency is the fitted concentration of half-maximal effect; % is set by controls: 0 for no effect and ±100 for the full control effect; nearly all actives have a fitted effect of over 60% in size
GAPDH counter: counter-screen for Giardia aldolase inhibitors: GAPDH coupling enzyme; shares compounds with Giardia FBPA inh-1; GAPDH coupling enzyme counterscreen, biochemical, qHTS; Potency, µM (doses to about 57.5 µM), inactives show top-dose activity change, negative = inhibition, most hits filed as inhibitors; actives 6% (n = 1,500); note: potency is the fitted concentration of half-maximal effect; % is set by controls: 0 for no effect and ±100 for the full control effect; nearly all actives have a fitted effect of over 55% in size
* = called active by the depositor; [ ] = remark or other dose. Only a selection was taken, and hits are over-represented in it overall. Unless noted, calls come from the whole dose curve; as a rule, active = well fitted curve in the direction sought with a large enough effect; inconclusive = small, poorly fitted or top-dose-only effect, or another doubt; inactive = no such curve, though single readings can be large; an effect the other way counts as inactive or inconclusive.

For Cc1ccc(CNC(C)c2ccccc2)cc1 (stereo not drawn) the results were Tb PYK inh -5%, Shiga toxin inh -2, LmPK inh -2%, Sm TGR block 0%, Giardia FBPA inh-1 -1% and CHX counter -1.
For O=C(/C=C/c1ccccc1)Nc1ccc(NC(=O)c2cccs2)cc1 the results were Tb PYK inh 2%, Shiga toxin inh 3, LmPK inh 4%, Sm TGR block 0%, Giardia FBPA inh-1 -20% and CHX counter -5.
N=C1/C(=C/c2coc3ccccc3c2=O)C(=O)N=C2SC(c3ccco3)=NN12 was read as Tb PYK inh -6%, Shiga toxin inh -3, LmPK inh 7%, Sm TGR block 10µM*, Giardia FBPA inh-1 16µM*, CHX counter 7, Giardia growth -14%, Mammalian tox 4%, Giardia FBPA inh-2 -2%, Rabbit FBPA inh 6% and GAPDH counter 11%.
Screening C[C@@H](c1ccccc1)N1C(=O)[C@H]2[C@H]3[C@H](O)[C@H](O)C/C(=N/NC(=O)OCc4ccccc4)[C@H]3CC[C@@H]2C1=O returned Giardia FBPA inh-1 4%[12.9 µM].
CC(=O)N1CCc2cc(S(=O)(=O)CCC(=O)Nc3ccc(Cl)cc3F)ccc21 was read as Tb PYK inh 6%, Shiga toxin inh 3, LmPK inh 9%, Sm TGR block -25%, Giardia FBPA inh-1 -11% and CHX counter -5.
`Cc1nnc(NC(=O)CN2CC(C)OC(C)C2)s1` (stereo not drawn) gave Tb PYK inh -2%, Shiga toxin inh -3, LmPK inh -7%, Sm TGR block -13%, Giardia FBPA inh-1 2.5µM*, CHX counter 1, Giardia growth -5%[38.3 µM], Mammalian tox -7%, Giardia FBPA inh-2 0%, Rabbit FBPA inh 2% and GAPDH counter 4%.
Screening O=C(O[C@@H]1OC2COC(=O)c3cc(O)c(O)c(O)c3-c3c(cc(O)c(O)c3O)C(=O)O[C@@H]([C@H]1O)[C@@H]2O)c1cc(O)c(O)c(O)c1 returned Tb PYK inh inconclusive, Shiga toxin inh -12, LmPK inh -28%, Sm TGR block 28µM*, Giardia FBPA inh-1 inconclusive, CHX counter -2, Giardia growth -33%[38.3 µM], Mammalian tox -6%, Giardia FBPA inh-2 inconclusive, Rabbit FBPA inh inconclusive and GAPDH counter inconclusive.
Screening COc1ccc(/C=N/N2CCOCC2)cc1COc1ccc(Cl)cc1 returned Tb PYK inh 1%, Shiga toxin inh 0, LmPK inh 1%, Sm TGR block -15%, Giardia FBPA inh-1 0% and CHX counter 4.
`CC(=O)Nc1cccc(-c2nnc(SCC(=O)c3cc([N+](=O)[O-])ccc3Cl)o2)c1` gave Tb PYK inh -1% and Sm TGR block -22%.
`COc1ccc(N2CCN(C(=O)CSc3nnc(C)c(=O)[nH]3)CC2)cc1` gave Tb PYK inh -6%, Shiga toxin inh 19, LmPK inh 21%, Sm TGR block inconclusive, Giardia FBPA inh-1 13µM*, CHX counter 4, Giardia growth -12%, Mammalian tox 8%, Giardia FBPA inh-2 -8%, Rabbit FBPA inh 11% and GAPDH counter 6%.
For CCC1=[N+](C)CCn2c(C)ccc21 the results were Tb PYK inh 0%, Shiga toxin inh -5, LmPK inh -6%, Sm TGR block 6%, Giardia FBPA inh-1 3% and CHX counter -3.
For COc1ccc(-c2cn[nH]c2N)cc1 the results were Tb PYK inh 3%, Shiga toxin inh -3, LmPK inh -1%, Sm TGR block -4%, Giardia FBPA inh-1 12% and CHX counter 11.
Screening COCCNC(=S)NN=C1CCCCCC1 returned Tb PYK inh -1%, Shiga toxin inh 25, LmPK inh 7%, Sm TGR block -17%, Giardia FBPA inh-1 20µM*, CHX counter 8, Giardia growth 29%, Mammalian tox -9%, Giardia FBPA inh-2 10%, Rabbit FBPA inh 10% and GAPDH counter 19%.
`CCc1ccccc1NC(=S)N1CCCCCC1` gave Tb PYK inh 6%, Shiga toxin inh -11, LmPK inh -10%, Sm TGR block 0% and CHX counter 1.
Screening Cc1csc(N/N=C/c2ccccn2)n1 returned Tb PYK inh -23%, Shiga toxin inh 77, LmPK inh -22%[11.5 µM], Sm TGR block -30%, Giardia FBPA inh-1 16µM*, CHX counter 15, Giardia growth -7%[10.4 µM], Mammalian tox 25µM*, Giardia FBPA inh-2 -3%, Rabbit FBPA inh -1% and GAPDH counter -11%.
`CCCCn1c(N)c(N(CCOC)C(=O)CSc2nnc(-c3ccc(F)cc3)n2N)c(=O)[nH]c1=O` gave Tb PYK inh -1% and Sm TGR block -30%.
Screening COCCCNC(=O)/C=C/c1c(Cl)cccc1Cl returned Tb PYK inh -13%, Shiga toxin inh 30, LmPK inh 0%, Sm TGR block 2%, Giardia FBPA inh-1 -1% and CHX counter 3.
CC(=O)NC1C(=O)SC1(C)C (stereo not drawn) was read as Shiga toxin inh -30, LmPK inh -6%, Sm TGR block -2%, Giardia FBPA inh-1 16µM*, CHX counter -3, Giardia growth -10%, Mammalian tox -5%, Giardia FBPA inh-2 -22%, Rabbit FBPA inh -4% and GAPDH counter -3%.
Screening Nc1c(-c2nc(-c3ccncc3)no2)nnn1CC(=O)Nc1ccccc1 returned Tb PYK inh 2% and Sm TGR block -3%.
For Cc1cc(C)nc(N/N=C/c2ccc(Cl)cc2)n1 the results were Tb PYK inh -4%, Shiga toxin inh 32, LmPK inh 6%, Sm TGR block 5%, Giardia FBPA inh-1 11µM*, CHX counter 13*, Giardia growth -23%, Mammalian tox 5%, Giardia FBPA inh-2 3%, Rabbit FBPA inh 2% and GAPDH counter -5%.

Screens deposited in PubChem by National Center for Advancing Translational Sciences (NCATS).
